Peg3 prom inh-1: reduces Peg3 promoter-driven luciferase expression in HeLa. HeLa PEG-Prom luciferase reporter, luminescence, overnight. inhibition, % at 20 µM. actives 1.7% (n = 360,000). AID 588405;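 active = inhibition of at least 50% at 20 µM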
Shn3 3UTR inh: inhibitors of Schnurri-3 3'UTR reporter in osteoblasts; Clone20 osteoblast Shn3 3'UTR firefly luciferase, 24 h; inhibition, % at 12.5 µM; actives 0.52% (n = 360,000);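 active = mean inhibition of at least 75% with every replicate also reaching 75%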;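 also: 0% = median of neutral control wells and 100% = pilot-screen positive control compound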
HIF-2a block: inhibitors of HIF-2a; 786-0 RCC cells HIF-2a reporter, luciferase luminescence, overnight; inhibition, % at 18.8 µM; actives 0.72% (n = 360,000);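 active = inhibition of the luminescence signal of 40% or more relative to plate controls, in a single-dose primary screen at 18.75 µM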
KKLEB cytotox: counter-screen for CF NF-kB inhibitors: cytotoxicity; actives 0.36% (n = 360,000); activity change (cytotoxicity), % at 5 µM; KKLEB CF airway cells viability, ATPlite luminescence, overnight; stronger effect = lower value; cells stimulated with P. aeruginosa culture filtrate;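 active = corrected activity change at or below -50% at 5 µM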
CF NFkB block: cystic fibrosis NF-kB activation inhibition. KKLEB NF-kB-GFP reporter, PAF-induced, GFP fluorescence overnight. inhibition, % at 5 µM. actives 0.86% (n = 360,000). AID 588850;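 active = at least 50% inhibition at 5 µM, scaled per plate between neutral and stimulator controls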;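 also: PAF is a Pseudomonas aeruginosa culture filtrate used as stimulus; plate controls were PAF-stimulated DMSO wells for no effect and unstimulated DMSO wells for full effect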
Peg3 prom inh-2: Peg3 promoter inhibition confirmation; shares compounds with Peg3 prom inh-1; HeLa PEG-Prom luciferase reporter, luminescence, overnight; inhibition, % at 20 µM; actives 84% (n = 1,300); AID 602417;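 active = at 20 µM dose, 40% or more inhibition averaged across four replicates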
Numbers without * were called inactive. This is a sample that favours compounds with a hit; in the whole collection about 2.6% have one here.

For Cc1nn(CC(=O)NNC(=O)c2cccc(Br)c2)c(C)c1[N+](=O)[O-] the results were Peg3 prom inh-1 22, Shn3 3UTR inh 1, HIF-2a block 1, KKLEB cytotox 3 and CF NFkB block -2.
Screening CCC/C=C/c1ccc(CN2C(C)C(=O)N(Cc3cn(Cc4ccco4)nn3)CCS2(=O)=O)cc1 (stereo unspecified) returned Peg3 prom inh-1 14, Shn3 3UTR inh 18, HIF-2a block -3, KKLEB cytotox -10 and CF NFkB block 20.
`O=C(c1cc(-c2ccccc2)nc2ccccc12)N1CCCC1` gave Peg3 prom inh-1 3, Shn3 3UTR inh -13, HIF-2a block -7, KKLEB cytotox -7 and CF NFkB block 27.
For COc1ccc(C(=O)NC(=S)Nc2cccc(Cl)c2N2CCOCC2)cc1[N+](=O)[O-] the results were Peg3 prom inh-1 28, Shn3 3UTR inh -10, HIF-2a block -28, KKLEB cytotox -12 and CF NFkB block 17.
For CN1CCC(N(C)S(=O)(=O)c2ccc(NC(=O)COc3ccc(Br)cc3Cl)cc2)CC1 the results were Peg3 prom inh-1 71*, Shn3 3UTR inh 6, HIF-2a block 3, KKLEB cytotox -15, CF NFkB block 10 and Peg3 prom inh-2 71*.
CCCCCN1C=CC(=C2C(=O)c3ccccc3C2=O)C=C1 was read as Peg3 prom inh-1 103*, Shn3 3UTR inh 93*, HIF-2a block 88*, KKLEB cytotox -82*, CF NFkB block -5 and Peg3 prom inh-2 91*.
Screening COc1ccc(-c2cc(=O)c3c(OC)c(OC)c(OC)c(OC)c3o2)cc1OC returned Peg3 prom inh-1 34, Shn3 3UTR inh -4, HIF-2a block -3, KKLEB cytotox 26 and CF NFkB block 16.
N=c1c2c(-c3ccccc3)c(-c3ccccc3)n(Cc3ccccc3)c2ncn1CCO was read as Peg3 prom inh-1 98*, Shn3 3UTR inh -3, HIF-2a block 34, KKLEB cytotox -10, CF NFkB block 16 and Peg3 prom inh-2 96*.
For CCOc1ccccc1Nc1cc(C)nc2ccc(C)cc12 the results were Peg3 prom inh-1 21, Shn3 3UTR inh 39, HIF-2a block 15, KKLEB cytotox -5 and CF NFkB block 1.
For CC(=O)c1ccc(NS(=O)(=O)c2ccc(C)cc2)cc1 the results were Peg3 prom inh-1 11, Shn3 3UTR inh 1, HIF-2a block 3, KKLEB cytotox -1 and CF NFkB block -10.
`CC1CCN(C(=O)CSc2nc(N)c(NC(=O)c3ccccc3)c(=O)[nH]2)CC1` gave Peg3 prom inh-1 23, Shn3 3UTR inh -2, HIF-2a block 9, KKLEB cytotox -5 and CF NFkB block 0.
For O=C(CSc1nc(C2CC2)nc2ccccc12)Nc1ccccc1 the results were Peg3 prom inh-1 25, Shn3 3UTR inh -9, HIF-2a block 8, KKLEB cytotox -15 and CF NFkB block 38.
Screening CC(C)CC1C(=O)N(Cc2cn(Cc3ccco3)nn2)CCS(=O)(=O)N1Cc1ccc(-c2ccc(F)cc2)cc1 (stereo unspecified) returned Peg3 prom inh-1 64*, Shn3 3UTR inh 11, HIF-2a block -28, KKLEB cytotox -21, CF NFkB block 48 and Peg3 prom inh-2 62*.
`Cc1cc(/C=C(\C#N)C(=O)NC2CCCCCC2)c(C)[nH]1` gave Peg3 prom inh-1 -83, Shn3 3UTR inh -10, HIF-2a block -104, KKLEB cytotox -5 and CF NFkB block 6.
Screening O=C(c1ccco1)N1CCN(C(c2ccccc2Cl)c2nnnn2Cc2cccs2)CC1 (stereo unspecified) returned Peg3 prom inh-1 52*, Shn3 3UTR inh 0, HIF-2a block 19, KKLEB cytotox -6, CF NFkB block 9 and Peg3 prom inh-2 58*.
For CCN(CC)CCN(C(=O)c1cc2c(ccc3ccccc32)oc1=O)c1nc2cc3c(cc2s1)OCCO3 the results were Peg3 prom inh-1 96*, Shn3 3UTR inh 48, HIF-2a block -19, KKLEB cytotox -2, CF NFkB block -7 and Peg3 prom inh-2 -11.
`Cc1cccc(NC(=O)C2c3ccccc3C(=O)N3CCc4ccccc4C23)n1` (stereo unspecified) gave Peg3 prom inh-1 6, Shn3 3UTR inh -3, HIF-2a block 16, KKLEB cytotox 13 and CF NFkB block -12.
Cc1nc(SCC(=O)Nc2ccc(S(=O)(=O)N3CCOCC3)cc2)c2c(C)c(C)sc2n1 was read as Peg3 prom inh-1 70*, Shn3 3UTR inh 0, HIF-2a block -4, KKLEB cytotox -26, CF NFkB block 37 and Peg3 prom inh-2 40.
For O=C1C(C2=NC(C(=O)O)C3C(=O)N(c4ccc(Cl)cc4)C(=O)C23)=C(O)c2ccccc21 (stereo unspecified) the results were Peg3 prom inh-1 0, Shn3 3UTR inh -3, HIF-2a block 1, KKLEB cytotox -5 and CF NFkB block 16.
Screening COc1ccccc1NC(=S)NC1CCCCCCCCCCC1 returned Peg3 prom inh-1 55*, Shn3 3UTR inh 10, HIF-2a block 22, KKLEB cytotox -17, CF NFkB block 16 and Peg3 prom inh-2 91*.
Screening Clc1ccc(CSc2nnc(-c3ccc4c(c3)OCO4)o2)cc1 returned Peg3 prom inh-1 -65, Shn3 3UTR inh -15, HIF-2a block -170, KKLEB cytotox 8 and CF NFkB block -11.
Cc1c(CN2CCC(CO)(CCOc3ccccc3)CC2)[nH]c2c(Cl)cccc12 was read as Peg3 prom inh-1 99*, Shn3 3UTR inh -50, HIF-2a block 6, KKLEB cytotox -14, CF NFkB block 24 and Peg3 prom inh-2 99*.
For CCOC(=O)c1ccccc1NC(=O)COc1ccccc1 the results were Peg3 prom inh-1 68*, Shn3 3UTR inh -6, HIF-2a block -5, KKLEB cytotox 9 and CF NFkB block -3.
Cc1[nH]nc(S(=O)CC(=O)O)c1[N+](=O)[O-] (stereo unspecified) was read as Peg3 prom inh-1 51*, Shn3 3UTR inh -15, HIF-2a block 24, KKLEB cytotox -4, CF NFkB block -17 and Peg3 prom inh-2 26.
Screening O=C(CCN1C(=O)/C(=C/c2ccccc2Cl)SC1=S)N1CCOCC1 returned Peg3 prom inh-1 76*, Shn3 3UTR inh 0, HIF-2a block -15, KKLEB cytotox -11 and CF NFkB block 72*.
`COc1ccc(CC(N)c2csc(Nc3cccc(OC)n3)n2)cc1` (stereo unspecified) gave Peg3 prom inh-1 70*, Shn3 3UTR inh -2, HIF-2a block 23, KKLEB cytotox 3, CF NFkB block -9 and Peg3 prom inh-2 96*.

Source: PubChem
